# Most compounds without a hit are left out; they make up all but 3.1% or so of the library.
# TROY NFkB inh = TROY signaling inhibition. Q293 LMP1-TROYcd NF-kB luciferase reporter, 4 h. inhibition, % at 10 µM. 360,000 tested, 0.98% active. AID 1347056;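 active means compounds whose plate-normalised and pattern-corrected inhibition of the luciferase reporter signal at the single screening dose is 50% or more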
# LGR2 antag = blocks bursicon-induced cAMP signaling via Drosophila LGR2; HEK293 LGR2, CRE-luciferase, bursicon-stimulated, 4 h; inhibition, % at 9.99 µM; 380,000 tested, 0.35% active; AID 720647;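 active means drop in luminescence signal, shown as inhibition above about 50% in the replicate tests, limit read from the data, passing the limit was not always enough; inconclusive means probably only some replicates passing the limit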;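 further: agonist challenge used bursicon conditioned medium at about half maximal strength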
# PAX8 inh HTS = lowers PAX8-driven luciferase in RMG-I cells | 360,000 tested, 1.2% active | RMG-I TPO-luciferase reporter, SteadyGlo, 24 h | inhibition, % at 12.6 µM;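 active means mean replicate inhibition at least 60% with every replicate also reaching 60%; inconclusive means only one of the two criteria is met; inactive means mean below 60% and not all replicates reaching 60%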;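 further: luciferase light reporting Pax8 driven TPO promoter activity; plate controls were median of neutral control wells for no effect and mitoxantrone controls for full effect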
# TWEAK-Fn14 inh = inhibitors of TWEAK-Fn14 interaction signaling | 360,000 tested, 2% active | inhibition, % at 10 µM | TWEAK-stimulated Fn14 reporter cells, luciferase luminescence, 8 h; in the data active means inhibition above about 50%
# LMP1 NFkB inh = inhibitors of Epstein-Barr LMP1-induced NF-kappaB reporter | LMP1-induced NF-kappaB luciferase reporter cells, luminescence | inhibition, % at 12.5 µM | 350,000 tested, 0.69% active | AID 504558; in the data active means inhibition above about 41%; inconclusive means no clear call, values can overlap the other calls;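 further: 0% = neutral control wells and 100% = reference inhibitor control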
# EWS-Fli inh = inhibitors of EWS/Fli oncoprotein transcriptional activity. AID 651661. A673 NR0B1-luciferase reporter, viability-normalised. inhibition, % at 12.6 µM. 350,000 tested, 0.67% active;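 active means mean inhibition of at least 50% after viability correction, with every replicate also passing that limit; inconclusive means mean reaches 50% but only one of two replicates passes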;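 further: firefly luciferase signal divided by Alamar Blue viability fluorescence both relative to DMSO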
# * marks the source's active call; other numbers are inactive results; ? = inconclusive; / = not tested or not shown; ! = a repeat was not active.
SMILES,TROY NFkB inh,LGR2 antag,PAX8 inh HTS,TWEAK-Fn14 inh,LMP1 NFkB inh,EWS-Fli inh
Cc1ccccc1Nc1nc(N)nc(CSc2nc3ccccc3c(=O)n2C)n1,44.4,14.7,/,66.3*,11.0,/
O=C(c1cnn(-c2ccccc2)c1)c1cc(Br)ccc1O,-22.0,-13.7,-23.7,5.6,-5.5,-17.1
CCC(=O)Nc1ccc2c(c1)C(=O)N(C)[C@H]1CC[C@H](CC(=O)Nc3cccc(OC)c3)O[C@@H]1CO2,/,13.2,-3.0,/,/,4.9
O=C(CSCC(=O)N1CCCCC1)Nc1nc(-c2cccs2)cs1,7.2,-17.3,-29.3,7.8,1.6,-12.5
CNC[C@H]1Oc2cc(C#CCN(C)C)ccc2S(=O)(=O)N([C@H](C)CO)C[C@@H]1C,/,-6.9,/,/,/,7.2
C=C(C(=O)c1ccccc1)C(c1ccccc1)C(C)C(=O)c1ccccc1 (stereo unspecified),-14.5,25.0,53.3,50.7*,-45.3,/
CN(C)c1ccc(NC(=O)c2cnsn2)cc1,31.2,70.6*,-8.1,73.8*,33.5,21.5
Cc1ccc(-n2nnnc2Sc2ccc(S(=O)(=O)NCCN(C)C)cc2[N+](=O)[O-])cc1,33.1,/,?,97.2*,46.7*,?
Cc1ccc(S(=O)(=O)N/N=C/c2cccc([N+](=O)[O-])c2)cc1,-22.5,2.8,-16.1,13.5,-4.7,/
CCN1CCN(CCCNC(=O)c2ccc3c(c2)NC(=O)/C(=C\c2cccc(C)c2)S3)CC1,-36.5,17.0,3.4,-51.0,-2.2,59.6*
COc1cccc(NC(=O)N[C@@H]2CC[C@H](CC(=O)N3CCN(C)CC3)O[C@H]2CO)c1,/,14.5,-18.1,/,/,2.3
Cc1cnc(NC(=O)CSc2nnc(C)n2N)s1,-9.4,/,130.3*,33.5,-2.3,10.8
C[C@H]1CN([C@@H](C)CO)S(=O)(=O)c2ccc(-c3ccncc3)cc2O[C@@H]1CN(C)C(=O)C1CCC1,/,-4.5,/,/,/,-13.9
CCC1CCCCN1C(=O)COc1ccc(F)cc1 (stereo unspecified),-13.8,-2.6,-5.5,-14.4,-29.6,-4.3
CC=Cc1ccc2n(c1=O)C[C@H]1[C@H](CO)[C@@H](C(=O)NCCc3ccncc3)[C@@H]2N1Cc1ccncc1 (mixture of isomers),/,-7.6,-6.0,/,/,0.3
O=C(OCc1nnc(-c2ccccc2)o1)c1cc2ccccc2cc1O,-11.7,-6.5,-13.7,-5.7,-3.6,-14.3
CCOC(=O)c1sc(=S)n(-c2ccc(OC)cc2)c1C,-12.7,/,6.4,2.4,/,2.5
C[C@@H]1CN([C@H](C)CO)C(=O)Cc2cc(NC(=O)Cc3cn(C)c4ccccc34)ccc2O[C@H]1CN(C)Cc1ccc2c(c1)OCO2,/,1.4,-22.7,/,/,-4.5
COc1cc(-c2cc(C(=O)Nc3cccc(C(C)=O)c3)c3ccccc3n2)cc(OC)c1OC,8.8,8.4,35.8,59.6*,10.8,21.0
O=C(N/N=C\c1ccccn1)c1ccccc1O,-24.6,/,-32.8,-9.3,3.7,-5.3
COC(=O)c1[nH]c2ccc(C)cc2c1NC(=O)C(C)N1CCN(C2CCCCC2)CC1 (stereo unspecified),/,/,/,12.4,-1.1,/
C[C@H](NC(=O)C[C@H]1CC[C@H](NC(=O)C2CC2)[C@H](CO)O1)c1ccccc1,/,-26.8,6.9,/,/,-0.3
Nc1ccc(-c2nc3cc(N)ccc3s2)cc1,-15.4,34.2,-38.9,-8.2,5.6,37.7
COc1ccc2c3c(n(C)c2c1)[C@H](CO)N(Cc1ccccc1OC)CC31CCN(CC2CCOCC2)CC1,/,5.6,/,/,/,7.4
C[C@@H]1CN([C@@H](C)CO)S(=O)(=O)c2ccc(C#Cc3ccc(F)cc3)cc2O[C@@H]1CN(C)C(=O)NC1CCCCC1,/,33.6,85.0*,/,/,13.6
SMILES,TROY NFkB inh,LGR2 antag,PAX8 inh HTS,TWEAK-Fn14 inh,LMP1 NFkB inh,EWS-Fli inh
O=C(/C=C/c1ccco1)NCC1(c2ccccc2)CCCC1,87.4*,13.9,5.4,89.4*,4.0,/
COc1ccc(C#Cc2ccc3c(=O)c4ccccc4n(C)c3c2)cc1,/,/,/,/,-16.1,/
COc1ccc(NC(=O)C2Cc3c(-c4cccc(NC(C)=O)c4)ccnc3O2)cc1 (stereo unspecified),33.3,-24.4,0.1,10.7,/,52.2*
O=C(NCC[C@H]1CC[C@H](NS(=O)(=O)c2ccc(Cl)cc2)[C@H](CO)O1)c1ccc2c(c1)OCO2,/,0.4,/,/,/,/
CCC(=O)OCCNc1cc(SCCC(=O)OC)c2nonc2c1[N+](=O)[O-],26.7,3.9,-2.9,2.0,3.3,/
Cc1cc(C)n(C(C)CC(=O)Nc2ccc3c(c2)OCCO3)n1 (stereo unspecified),42.8,-4.1,-4.2,60.8*,11.5,10.2
O=S(=O)(N[C@H]1CC[C@H](CCn2cc(-c3cccc(F)c3)nn2)O[C@H]1CO)c1ccc(Cl)cc1,/,17.1,-2.8,/,/,-6.9
Cc1c(NC(=O)COC(=O)c2c3c(nc4ccccc24)CCCC3)c(=O)n(-c2ccccc2)n1C,16.5,-3.2,-4.4,-11.4,8.5,8.5
CCOC(=O)C1CCCN(c2ccc(NC(=O)c3snc4c(=O)[nH]cnc34)cc2)C1 (stereo unspecified),2.5,/,/,-17.8,-1.6,/
CO[C@H]1CN(C)C(=O)c2cc(NC(=O)Nc3cc(F)ccc3F)ccc2OC[C@@H](C)N(C)C[C@@H]1C,/,-10.0,/,/,/,1.2
Cc1ccc(-c2cc(C(=O)N/N=C/C(Br)=C/c3ccccc3)n[nH]2)o1,4.4,-28.1,73.8*,42.6,-19.7,6.5
c1ccc2c(c1)CCN(c1nc3cc4c(cc3s1)OCCO4)C2,75.2*,/,82.1*,102.6*,25.0,/
CO[C@@H]1CN(C)C(=O)c2ccc(NC(=O)c3cnccn3)cc2OC[C@H](C)N(C)C[C@@H]1C,/,-11.9,2.0,/,/,-7.6
C=CCNC(=O)[C@@H]1[C@H]2C(=O)O[C@H](c3ccccc3)[C@H](c3ccccc3)N2[C@H](c2ccccc2OCCO)[C@@]12C(=O)N(C(=O)OCCOC)c1ccc(C#CC3(O)CCCCCC3)cc12,/,/,71.4*,/,/,14.3
O=C(Oc1cccc(Nc2ncnc3ccccc23)c1)c1ccccc1Cl,59.4*,/,-12.4,82.5*,11.1,/
Cc1ccc(S(=O)(=O)NCC[C@H]2CC[C@@H](NC(=O)c3cccnc3)[C@H](CO)O2)cc1,/,-27.2,-22.3,/,/,1.8
Cc1cc(N/N=C/c2ccc(O)cc2O)nc(N2CCOCC2)n1,-1.7,-13.6,-18.4,15.9,-13.3,-9.5
COc1ccc(-c2ccc(C3[C@@H]4CN(Cc5cc(OC)cc(OC)c5)C[C@H]3N4)cc2)cc1 (stereo partly specified),/,-5.6,86.2*!,/,/,-2.9
COCCCn1c(SCC(=O)Nc2ccc3c(c2)OCCO3)nnc1-c1ccoc1C,16.4,/,-10.8,63.7*,-8.2,/
c1ccc(Cn2c(-c3ccco3)nc3nc4ccccc4nc32)cc1,5.5,/,-209.0,-7.9,-46.3,/
COC(=O)[C@@]1(Cc2ccc(F)cc2)[C@H]2c3cc(C(=O)N4CCCC4)n(CCCNc4ncc(C(F)(F)F)cc4Cl)c3C[C@H]2CN1C(=O)c1ccccc1,8.1,8.4,/,19.4,45.4*,/

# Bioassay records from PubChem.
